Assay results reported in PubChem BioAssay (NCATS).
Records with an inconclusive call do not appear. Unless noted, calls follow the shape of the dose curve; as a rule, active = well fitted curve in either direction with a large enough effect (not every such curve was filed as active); inconclusive = small, poorly fitted or top-dose-only effect, or another doubt; inactive = flat fitted curve, though single readings scatter.

Columns and labels:
[1] = AP1 Signaling Pathway (AID 357); settings: ME-180 AP-1-bla reporter, EGF-induced, beta-lactamase ratio, 5 h; at 17.2 µM (top of the series) unless noted; also: % is scaled to controls: 0 for no effect and ±100 for the full control effect
Outline: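 AP-1-bla ME-180 cells with beta-lactamase reporter under AP-1 response element, stimulated with EC50 EGF; compounds titrated, 5 hours at 37 degrees Celsius. CCF4 read at 460/530 nm ratio; positive and negative modulators judged by AC50.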

[2] = NFAT Signaling Pathway (AID 444); settings: Jurkat NFAT-bla M1, carbachol, beta-lactamase ratio, 5 h; at 17.2 µM (top of the series) unless noted;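 also: carbachol stimulus at about its EC50 of 1 µM final; % is scaled to controls: 0 for no effect and ±100 for the full control effect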
Outline: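 Jurkat cells carrying an NFAT-driven β-lactamase reporter and co-transfected muscarinic M1 receptor were treated with compound plus carbachol (1 uM final, an EC50 level) for 5 h at 37 °C. CCF4 loading followed for 1 h at RT; 460/530 nm ratio gave %activity.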

[3] = Stat Signaling Pathway (AID 446); settings: ME-180 SIE beta-lactamase reporter, IL-6 stimulated, 5 h; at 17.2 µM (top of the series) unless noted;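 also: ME-180 cervical cancer cells given 40 pM IL-6 alongside compound; SIE-controlled beta-lactamase reporter measured as 460/530 nm FRET emission ratio; % is scaled to controls: 0 for no effect and ±100 for the full control effect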
Outline: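 ME-180 cells carrying a SIE-driven beta-lactamase reporter are stimulated with 40 pM IL-6 for 5 h at 37C in the presence of compound. The 460/530 nm FRET substrate ratio is read after 2.5 h at RT. Data are normalised to 300 pM IL-6 and to 125 nM JAK inhibitor controls.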

[4] = molecular target: Glucocorticoid receptor (Homo sapiens) (UniProt P04150); test: GR-GFP Redistribution (AID 450;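 active = compounds whose dose series gives a full or clear partial fitted curve of increased nuclear translocation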; also: potency is read from the fitted curve at half-maximal effect)
Sequence of Glucocorticoid receptor (Homo sapiens) (P04150 whole entry, looked up): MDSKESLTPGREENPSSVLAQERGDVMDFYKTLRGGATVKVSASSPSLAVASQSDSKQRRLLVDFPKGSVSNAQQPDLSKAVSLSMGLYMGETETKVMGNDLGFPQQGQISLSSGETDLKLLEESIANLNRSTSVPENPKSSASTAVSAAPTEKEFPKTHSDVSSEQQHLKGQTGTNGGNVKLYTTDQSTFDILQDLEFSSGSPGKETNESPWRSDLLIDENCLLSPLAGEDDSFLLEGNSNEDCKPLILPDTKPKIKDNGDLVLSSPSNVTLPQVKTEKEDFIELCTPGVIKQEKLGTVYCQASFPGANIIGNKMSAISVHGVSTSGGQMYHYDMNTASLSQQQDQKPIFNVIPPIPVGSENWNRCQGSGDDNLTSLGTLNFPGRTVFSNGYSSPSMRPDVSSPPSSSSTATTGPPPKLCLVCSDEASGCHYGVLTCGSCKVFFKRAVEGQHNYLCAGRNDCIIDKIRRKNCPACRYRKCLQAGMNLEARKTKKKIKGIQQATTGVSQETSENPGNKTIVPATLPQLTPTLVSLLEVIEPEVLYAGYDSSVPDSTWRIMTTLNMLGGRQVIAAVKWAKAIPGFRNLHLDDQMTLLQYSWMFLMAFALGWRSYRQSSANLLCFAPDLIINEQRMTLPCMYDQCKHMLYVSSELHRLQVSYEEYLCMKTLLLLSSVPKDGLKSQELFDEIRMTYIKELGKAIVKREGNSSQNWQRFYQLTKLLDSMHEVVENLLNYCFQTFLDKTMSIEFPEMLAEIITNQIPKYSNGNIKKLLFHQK

COc1ccc(-c2cn3ccsc3n2)cc1
inactive: activity change, negative = inhibition [1] 11.1% | activity change, negative = inhibition [2] 4.22% | activity, negative = inhibition [3] -5.92% | Potency [4] > 20.6 µM

CN(C)c1cccc2c(S(=O)(=O)N3CCOCC3)cccc12
inactive: activity change, negative = inhibition [1] -2.48% | activity change, negative = inhibition [2] -4.98% | activity, negative = inhibition [3] 7.43% | Potency [4] > 20.6 µM

CCN(CC)CCN1C(=O)C(=O)/C(=C(/O)c2ccc(OC(C)C)cc2)C1c1ccncc1 (centres undefined)
inactive: activity change, negative = inhibition [1] -12% | activity change, negative = inhibition [2] 0.331% | activity, negative = inhibition [3] -2.31% | Potency [4] > 20.6 µM

CCc1cc2c(=O)c(-c3cscn3)coc2cc1O
inactive: activity change, negative = inhibition [1] -3.15% | activity change, negative = inhibition [2] -8.09% | activity, negative = inhibition [3] -14.6% | Potency [4] > 20.6 µM

Cc1cccc(-c2nc(C#N)c(NC3CCCCC3)o2)c1
inactive: activity change, negative = inhibition [1] -27.9% | activity change, negative = inhibition [2] -26.6% | activity, negative = inhibition [3] -7.27% | Potency [4] > 20.6 µM

COC(=O)c1ccc(Nc2cc(C)nc(-c3ccccc3O)n2)cc1
inactive: activity change, negative = inhibition [1] 15.3% | activity change, negative = inhibition [2] -10.8% | activity, negative = inhibition [3] -5.42% | Potency [4] > 20.6 µM

NC(=O)C1CCN(CCC(=O)Nc2ccc(Br)cc2)CC1
inactive: activity change, negative = inhibition [1] 11.3% | activity change, negative = inhibition [2] -28.6% | activity, negative = inhibition [3] 5.95% | Potency [4] > 20.6 µM

c1csc(Cc2nn3c(-c4ccncc4)nnc3s2)c1
inactive: activity change, negative = inhibition [1] -25% | activity change, negative = inhibition [2] 5.73% | activity, negative = inhibition [3] -2.56% | Potency [4] > 20.6 µM

CC(C(=O)N1CCCCC1)N1C(=O)c2ccccc2C1=O (centres undefined)
inactive: activity change, negative = inhibition [1] 0.952% | activity change, negative = inhibition [2] 8.42% | activity, negative = inhibition [3] 3.42% | Potency [4] > 20.6 µM

O=C(Nn1cnnc1)C(c1ccccc1)c1ccccc1
inactive: activity change, negative = inhibition [1] 13.7% | activity change, negative = inhibition [2] -6.95% | activity, negative = inhibition [3] 3.83% | Potency [4] > 20.6 µM

CN(C)/C=C1\N=C(c2cccs2)OC1=O
inactive: activity change, negative = inhibition [1] 4.03% | activity change, negative = inhibition [2] 6.03% | activity, negative = inhibition [3] 13.9% | Potency [4] > 20.6 µM

CSc1nnc2n(C3CCCCC3)c(=O)c3c4c(sc3n12)CCCC4
inactive: activity change, negative = inhibition [1] 19.1% | activity change, negative = inhibition [2] 3.83% | activity, negative = inhibition [3] 14.1% | Potency [4] > 20.6 µM

CCN(CC)CCCC1(CN)OCCc2ccccc21 (centres undefined)
inactive: activity change, negative = inhibition [1] 19.8% | activity change, negative = inhibition [2] -16.2% | activity, negative = inhibition [3] 8.19% | Potency [4] > 20.6 µM

COc1ccc(C(=O)Cn2c(N3CCCCC3)nc3c2c(=O)n(C)c(=O)n3C)cc1OC
inactive: activity change, negative = inhibition [1] 14.7% | activity change, negative = inhibition [2] 21% | activity, negative = inhibition [3] -0.755% | Potency [4] > 20.6 µM

CC(=O)C1=C(O)C(=O)N(c2ccc(C(=O)O)cc2)C1c1ccccc1 (centres undefined)
inactive: activity change, negative = inhibition [1] 5.75% | activity change, negative = inhibition [2] -2% | activity, negative = inhibition [3] 0.835% | Potency [4] > 20.6 µM

CCN(CC)CCCN1C(=O)C(=O)/C(=C(/O)c2ccccc2)C1c1ccccn1 (centres undefined)
inactive: activity change, negative = inhibition [1] -0.714% | activity change, negative = inhibition [2] 5.2% | activity, negative = inhibition [3] 3.59% | Potency [4] > 20.6 µM

O=C(Nc1ccc2c(c1)OCO2)c1cncc(Br)c1
inactive: activity change, negative = inhibition [1] -12.1% | activity change, negative = inhibition [2] -3.16% | activity, negative = inhibition [3] -14.9% | Potency [4] > 20.6 µM

COC(=O)C(NC(C)=O)(Nc1ccc(Br)cc1)C(=O)OC
inactive: activity change, negative = inhibition [1] 8.16% | activity change, negative = inhibition [2] -1.04% | activity, negative = inhibition [3] 8.85% | Potency [4] > 20.6 µM

O=C(Nc1ncn[nH]1)c1c(Cl)ccc(Cl)c1Cl
inactive: activity change, negative = inhibition [1] 13.1% | activity change, negative = inhibition [2] 1.62% | activity, negative = inhibition [3] -0.714% | Potency [4] > 20.6 µM

CCSc1nnc(NC(NC(=O)c2ccco2)(C(F)(F)F)C(F)(F)F)s1
inactive: activity change, negative = inhibition [1] 15.1% | activity change, negative = inhibition [2] -7.65% | activity, negative = inhibition [3] 3.98% | Potency [4] > 20.6 µM

CCOC(=O)C(Oc1ccc(=O)[nH]n1)C(C)=O (centres undefined)
inactive: activity change, negative = inhibition [1] 3.6% | activity change, negative = inhibition [2] 5.95% | activity, negative = inhibition [3] 2.15% | Potency [4] > 20.6 µM

OCCN=C(c1ccccc1)C12CN3CN(CN(C3)C1)C2
inactive: activity change, negative = inhibition [1] 6.77% | activity change, negative = inhibition [2] -21.4% | activity, negative = inhibition [3] 3.31% | Potency [4] > 20.6 µM

Cn1c(SCC(=O)N2CCOCC2)nnc1-c1cccc(NC(=O)c2ccccc2F)c1
inactive: activity change, negative = inhibition [1] -25.9% | activity change, negative = inhibition [2] -5.78% | activity, negative = inhibition [3] 12% | Potency [4] > 20.6 µM

O=C(CN1C(=O)c2ccccc2S1(=O)=O)NCCSCc1ccco1
inactive: activity change, negative = inhibition [1] -8.94% | activity change, negative = inhibition [2] 8.79% | activity, negative = inhibition [3] -4.36% | Potency [4] > 20.6 µM

COc1ccc(CNC(=O)c2c(C)cc(=O)oc2C)cc1OC
inactive: activity change, negative = inhibition [1] 13.7% | activity change, negative = inhibition [2] 13.8% | activity, negative = inhibition [3] 9.9% | Potency [4] > 20.6 µM

COC(=O)CSc1nc(N)c2c3c(sc2n1)CCCC3
inactive: activity change, negative = inhibition [1] -0.00134% | activity change, negative = inhibition [2] -7.55% | activity, negative = inhibition [3] 29.8% | Potency [4] > 20.6 µM
